Data reported in PubChem BioAssay (NCI).
This is part of a sample that, as a whole, favours compounds with a hit. Of some 83,000 tested, about 20% had one in any assay.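 Negative percent growth values reflect cell death: -40 means 40% of the cells present at the start died, and -100 means all died.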 Values without a mark were called inactive. Active and inactive are the calls of the source. How the source made its calls: active means growth percent below 10; inactive means the rest.

What was measured:
Assay in all cases: NCI-60 one-dose screen, 48 h (100 = growth as untreated, 0 = no growth, -100 = all killed)
Details in all cases: 10 µM unless noted
HCT-15 colon = test system: HCT-15 colon
HT29 colon = test system: HT29 colon
SNB-75 CNS = test system: SNB-75 CNS
SNB-19 CNS = test system: SNB-19 CNS
U251 CNS = test system: U251 CNS
SK-MEL-5 melanoma = test system: SK-MEL-5 melanoma
UACC-62 melanoma = test system: UACC-62 melanoma
LOX IMVI melanoma = test system: LOX IMVI melanoma
SK-MEL-28 melanoma = test system: SK-MEL-28 melanoma
PC-3 prostate = test system: PC-3 prostate

Row | SMILES | growth (HCT-15 colon) | growth (HT29 colon) | growth (SNB-75 CNS) | growth (SNB-19 CNS) | growth (U251 CNS) | growth (SK-MEL-5 melanoma) | growth (UACC-62 melanoma) | growth (LOX IMVI melanoma) | growth (SK-MEL-28 melanoma) | growth (PC-3 prostate) [%]
1 | O=C1/C(=C/c2ccccc2)SC(=S)N1CCc1ccc(O)cc1 | 100% | 102% | 81.1% | 90.4% | 97.3% | 97% | 77% | 89.2% | 103% | –
2 | Cc1cc(C)nc(SC2=C(Nc3ccc(C)c(Cl)c3)C(=O)N(Cc3ccccc3)C2=O)n1 | 63% [30 µM] | 46% [30 µM] | 58.9% [30 µM] | 78.2% [30 µM] | 68.8% [30 µM] | 62.2% [30 µM] | 49.7% [30 µM] | 75.9% [30 µM] | 94.2% [30 µM] | –
3 | O=C1Nc2ccc(Br)cc2C12Oc1ccccc1C1CC(c3ccc(F)cc3)=NN12 (stereo not drawn) | 79.9% | 93.7% | 86% | 90.6% | 90.9% | 93.3% | 84.6% | 91.9% | 105% | –
4 | Cn1cccc1-c1nc2c3c(ccc2[nH]1)C(=O)c1ccccc1C3=O | 82.1% | 104% | 137% | 105% | 87.5% | 90.4% | 80.5% | 88.9% | 117% | –
5 | Cn1cc(-c2nonc2-c2c[nH]c3ccccc23)c2cccnc21 | 23.5% | 12.4% | 21.2% | 46.4% | 26% | 26.3% | 41.5% | 43% | 61.5% | –
6 | c1csc(C2=NN3C(C2)c2ccccc2OC3c2ccncc2)c1 (stereo not drawn) | 95.5% | 107% | 82.2% | 90.5% | 91.5% | 92.7% | 94.1% | 89.3% | 107% | –
7 | CCOc1cc2c(cc1OCC)C(c1cc(OC)c(O)cc1Cl)NCC2 (stereo not drawn) | 86.9% | 56.9% | 82.2% | 103% | 84.1% | 88.6% | 99.8% | 89.6% | 99.9% | –
8 | CN1CCN(c2ccc3nc(-c4ccc(OCCCCN5CCN(CCCCN6C(=O)c7cccc8cccc(c78)C6=O)CC5)cc4)[nH]c3c2)CC1 | 76.2% | 60.3% | 36.4% | 84.2% | 64.8% | 69.1% | 95.4% | 47.1% | 24.6% | –
9 | CCCCC(=O)OCC1OC(n2cnc3c(=S)nc[nH]c32)C(OC(=O)CCCC)C1OC(=O)CCCC (stereo not drawn) | 33.1% | 27% | 51% | 64.2% | 70.1% | 23.3% | 7.37% (active) | 12.1% | 85.7% | –
10 | CC(O)CN(CC(C)O)c1ccc2c(c1)Cc1cc([N+](=O)[O-])ccc1-2 (stereo not drawn) | 83.5% | 103% | 87.5% | 98.9% | 102% | 103% | 95.7% | 96.2% | 109% | –
11 | O=C1c2ccccc2C(=O)c2c1ccc1[nH]c(-c3cccs3)nc21 | 89.8% | 107% | 98.9% | 100% | 72.7% | 85% | 85.5% | 79.2% | 127% | –
12 | Cc1[nH]c(-c2cc(N)ccc2Cl)c2c1C(=O)CCCC2 | 17.7% | 12.8% | 1.7% (active) | 35.6% | 38.5% | 1.73% (active) | 15.7% | 3.58% (active) | 59.1% | –
13 | COc1cc(C2CC(=O)c3ccccc3N2)cc(OC)c1OC (stereo not drawn) | 102% | 77.8% | 94.7% | 97.1% | 88.5% | 99.5% | 94.1% | 104% | 107% | –
14 | Cn1cc(C(=O)c2nc(-c3c[nH]c4ccccc34)no2)c2ccccc21 | 25.6% | 35.8% | 55.6% | 91.8% | 92.4% | 16.8% | 60.3% | 83.9% | 94% | –
15 | O=C(N/N=C/c1ccccc1O)c1ccccc1Nc1ccnc(C(F)(F)F)c1 | 24.6% | 41.3% | 20.7% | 21.8% | 18.8% | -64.5% (active) | -19.1% (active) | 7.93% (active) | 28.3% | –
16 | CN(C)CCN1C(=O)c2cccc3c(N)ccc(c23)C1=O | 23.2% | 13.5% | 56.9% | 27.3% | 22.5% | -21.8% (active) | 33.1% | 5.28% (active) | 71.2% | –
17 | O=C1Nc2cc(-c3ccc(O)cc3)ccc2/C1=C/c1ccc[nH]1 | 7.26% (active) | 8.88% (active) | 19% | 27.8% | 18.9% | -17.3% (active) | 15.7% | -6.81% (active) | 23.6% | –
18 | CCCc1cc(=O)n2c(C(=O)Nc3ccc(F)cc3)c(C(=O)Nc3ccc(F)cc3)sc2n1 | 83% [30 µM] | 53.8% [30 µM] | -15.9% [30 µM] (active) | 48.4% [30 µM] | 41.6% [30 µM] | 82.8% [30 µM] | 84% [30 µM] | 65.1% [30 µM] | 77.7% [30 µM] | –
19 | Cc1cc(C)c2nc3nc(C)cc(C)c3c(N)c2c1 | 16.4% | 18% | 52.7% | 35.3% | 15.3% | 26.8% | 41.8% | 7.77% (active) | 38.7% | –
20 | FC(F)(F)c1ccc(-c2cn3nc(-c4c[nH]c5ccc(Br)cc45)sc3n2)cc1 | 70.6% | 97.4% | 86.1% | 100% | 92.2% | 96.3% | 84.8% | 88.2% | 111% | –
21 | COc1ccc(C(=O)/C=C/c2cccnc2Nc2cc(OC)c(OC)c(OC)c2)cc1 | 18.1% | 15.1% | 21.2% | 36.3% | 13% | 43% | 50% | -26% (active) | 71.5% | –
22 | Cn1cc(-c2nonc2-c2c[nH]c3ccc(F)cc23)c2cccnc21 | 62.3% | 99.3% | 56.3% | 90.2% | 84.4% | 78.2% | 64.4% | 85.3% | 98.4% | –
23 | Cc1ccc(C2Oc3ccccc3C3CC(c4cccs4)=NN32)cc1 (stereo not drawn) | 100% | 109% | 81.7% | 96% | 92.5% | 96.3% | 96.2% | 94.4% | 103% | –
24 | Cc1ccccc1COc1ccc(-c2onc(C)c2-c2ccc(Cl)cc2)cc1 | 37.6% | 16.9% | 52.9% | 55.5% | 41.3% | 73.4% | 48.5% | 68% | 70.5% | –
25 | C=CC(=O)Nc1cccc(-c2nc(SC)nc(NCCc3ccc(OC)c(OC)c3)c2C#N)c1 | 52.3% | 77.5% | 37.9% | 71.8% | – | -29.2% (active) | 48.1% | 56.6% | – | 53.2
26 | O=C(COc1cccc(/C=C2\CSc3ccccc3C2=O)c1)Nc1nccs1 | 75.5% | 15.9% | 22.2% | 79.5% | 41.8% | – | 64.1% | -100% (active) | -0.13% (active) | –
27 | Cn1cc(C(=O)c2nc(-c3c[nH]c4ccc(Br)cc34)no2)c2cc(F)ccc21 | 92.1% | 102% | 74.8% | 99.1% | 100% | 83.8% | 78% | 95.4% | 105% | –
28 | COc1ccc(/C=C(\C#N)C(=O)Nc2cccc(Nc3nc(SC)nc(-c4cccc([N+](=O)[O-])c4)c3C#N)c2)cc1OC | 95.3% | 113% | 92% | 104% | – | 94.8% | 97% | 97.6% | – | 94.8
29 | COc1ccc(C(=S)N2CCN(c3cccc(Cl)c3)CC2)cc1 | 108% | 101% | 93.2% | 101% | 112% | 130% | 85.2% | 103% | 103% | –
